# Results: PubChem BioAssay (NCI)
# The panel holds about 79,000 compounds, 15% with a hit somewhere; the sample as a whole holds those more often. Values without a mark were called inactive. Calls of active or inactive are those of the source. Rule as the data show it: active = growth inhibition above about 70%; inactive = the rest.
# Key:
# [1] = NCI Yeast Anticancer Drug Screen. Data for the rad52 strain (AID 147);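 also: 0% = growth of vehicle-treated control cultures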; conditions: S. cerevisiae rad52 mutant growth inhibition, hits give high values
# Summary of the method: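 DNA repair-defective yeast; compound exposure; growth scored against vehicle controls.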
# [2] = NCI Yeast Anticancer Drug Screen. Data for the wt1 strain (AID 149);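 also: 0% = growth of vehicle-treated wt1 cultures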; conditions: S. cerevisiae wt1 strain (SPY 50644) growth inhibition, hits give high values
# Summary of the method: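 Growth inhibition read against vehicle controls after compound exposure of the wt1 yeast strain.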
# [3] = NCI Yeast Anticancer Drug Screen. Data for the rad50EPP+ strain (AID 151);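 also: 0% = growth of vehicle-treated control cultures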; conditions: S. cerevisiae rad50 mutant strain, hits give high values
# Summary of the method: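 rad50EPP+ yeast treated with test compounds. Readout: growth vs vehicle control.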
# [4] = NCI Yeast Anticancer Drug Screen. Data for the mgt1 strain (AID 153); conditions: S. cerevisiae mgt1 mutant growth inhibition, hits give high values
# Summary of the method: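 Growth inhibition relative to vehicle controls was scored for the mgt1 yeast strain after compound exposure.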
# [5] = NCI Yeast Anticancer Drug Screen. Data for the rad50 strain (AID 155);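 also: 0% = growth of vehicle-only cultures of the same strain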; conditions: S. cerevisiae rad50 strain growth inhibition, hits give high values
# Summary of the method: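 Readout: growth inhibition relative to vehicle-treated cultures. Compound exposure was carried out in a genetically defined yeast strain deficient in DNA damage repair.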
# [6] = NCI Yeast Anticancer Drug Screen. Data for the mec2-1 strain (AID 157); conditions: S. cerevisiae mec2-1 strain, hits give high values
# Summary of the method: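 Growth inhibition is read against vehicle-treated controls after compound exposure of the mec2-1 yeast strain, which is defective in DNA damage repair or cell cycle control.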
# [7] = NCI Yeast Anticancer Drug Screen. Data for the rad14 strain (AID 159);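 also: 0% = growth of vehicle-treated control cultures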; conditions: S. cerevisiae rad14 strain growth inhibition, hits give high values
# Summary of the method: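 Growth inhibition vs vehicle controls; genetically altered yeast strain (DNA damage repair defect) treated with test compounds.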
# [8] = NCI Yeast Anticancer Drug Screen. Data for the sgs1 mgt1 strain (AID 161);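 also: 0% = growth of cultures given vehicle only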; conditions: S. cerevisiae sgs1 mgt1 strain, hits give high values
# Summary of the method: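 Growth of a repair-deficient yeast mutant was monitored after compound treatment and expressed as inhibition relative to vehicle-treated cultures.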
# [9] = NCI Yeast Anticancer Drug Screen. Data for the cln2 rad14 strain (AID 165);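 also: 0% = growth equal to vehicle treated cultures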; conditions: S. cerevisiae cln2 rad14 strain, hits give high values
# Summary of the method: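 Growth inhibition, relative to vehicle-treated controls, is the read-out. The test organism is a yeast strain with defined genetic alterations, cln2 rad14.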
# [10] = NCI Yeast Anticancer Drug Screen. Data for the bub3 strain (AID 167); conditions: S. cerevisiae bub3 mutant strain, hits give high values
# Summary of the method: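 Readout: yeast growth inhibition, expressed relative to vehicle-only wells. The test organism is a mutant strain from a panel with lesions in DNA repair or checkpoint genes.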
# [11] = NCI Yeast Anticancer Drug Screen. Data for the wt2 strain (AID 169);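 also: 0% = growth of vehicle-treated yeast cultures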; conditions: S. cerevisiae wt2 strain growth inhibition, hits give high values
# Summary of the method: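 Compound exposure of yeast; growth compared with vehicle controls; inhibition reported.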
# [12] = NCI Yeast Anticancer Drug Screen. Data for the mlh1 strain (AID 171);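 also: 0% = growth of vehicle-treated control cultures of the same strain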; conditions: S. cerevisiae mlh1 strain growth inhibition, hits give high values
# Summary of the method: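 Compounds are applied to a genetically altered yeast strain, and its growth is compared with that of vehicle-treated cultures to give percent inhibition.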
# [13] = NCI Yeast Anticancer Drug Screen. Data for the sgs1 strain (AID 173);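 also: 0% = growth of vehicle-only control cultures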; conditions: S. cerevisiae sgs1 mutant, hits give high values
# Summary of the method: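 Compounds applied to genetically altered yeast; growth compared with vehicle-treated cultures to give % inhibition.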
# [14] = NCI Yeast Anticancer Drug Screen. Data for the mlh1 rad18 strain (AID 175); conditions: S. cerevisiae mlh1 rad18 strain growth inhibition, hits give high values
# Summary of the method: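 Cells of a genetically altered yeast strain, deficient in DNA damage repair, were treated with compound. Their growth was then compared with that of vehicle-treated cultures to give inhibition.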
# [15] = NCI Yeast Anticancer Drug Screen. Data for the rad18 strain (AID 177); conditions: S. cerevisiae rad18 mutant growth inhibition, hits give high values
# Summary of the method: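 Compounds are applied to a repair-deficient yeast strain, and growth is compared with that of vehicle-treated cultures to give percent inhibition.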
# [16] = at 5.0 µM (retest, dose inferred, filed as 0.5)
# [17] = at 50.0 µM (retest, dose inferred, filed as 5.0)
compound,measurement,setting,value
O=C1c2cccnc2C(=O)C2C3C=CC(C3)C12 (stereo not drawn),growth inhibition,[1]; at 1.2 µM,12%
same,growth inhibition,[1]; at 3.7 µM,35%
same,growth inhibition,[1]; at 11.0 µM,78% (active)
same,growth inhibition,[1]; at 33.0 µM,94% (active)
same,growth inhibition,[1]; at 100.0 µM,98% (active)
same,growth inhibition,[2]; at 1.2 µM,16%
same,growth inhibition,[2]; at 3.7 µM,20%
same,growth inhibition,[2]; at 11.0 µM,43%
same,growth inhibition,[2]; at 33.0 µM,91% (active)
same,growth inhibition,[2]; at 100.0 µM,99% (active)
same,growth inhibition,[3]; at 1.2 µM,30%
same,growth inhibition,[3]; at 3.7 µM,82% (active)
same,growth inhibition,[3]; at 11.0 µM,92% (active)
same,growth inhibition,[3]; at 33.0 µM,96% (active)
same,growth inhibition,[3]; at 100.0 µM,97% (active)
same,growth inhibition,[4]; at 1.2 µM,12%
same,growth inhibition,[4]; at 3.7 µM,32%
same,growth inhibition,[4]; at 11.0 µM,65%
same,growth inhibition,[4]; at 33.0 µM,94% (active)
same,growth inhibition,[4]; at 100.0 µM,98% (active)
same,growth inhibition,[5]; at 1.2 µM,31%
same,growth inhibition,[5]; at 3.7 µM,73% (active)
same,growth inhibition,[5]; [16],29%
same,growth inhibition,[5]; at 11.0 µM,91% (active)
same,growth inhibition,[5]; at 33.0 µM,97% (active)
same,growth inhibition,[5]; [17],96% (active)
same,growth inhibition,[5]; at 50.0 µM,99.4% (active)
same,growth inhibition,[5]; at 100.0 µM,94% (active)
same,growth inhibition,[6]; at 1.2 µM,19%
same,growth inhibition,[6]; at 3.7 µM,34%
same,growth inhibition,[6]; [16],37%
same,growth inhibition,[6]; at 11.0 µM,87% (active)
same,growth inhibition,[6]; at 33.0 µM,98% (active)
same,growth inhibition,[6]; [17],98% (active)
same,growth inhibition,[6]; at 50.0 µM,99.5% (active)
same,growth inhibition,[6]; at 100.0 µM,99% (active)
same,growth inhibition,[7]; at 1.2 µM,20%
same,growth inhibition,[7]; at 3.7 µM,44%
same,growth inhibition,[7]; at 11.0 µM,87% (active)
same,growth inhibition,[7]; at 33.0 µM,99% (active)
same,growth inhibition,[7]; at 100.0 µM,99% (active)
same,growth inhibition,[8]; [16],56%
same,growth inhibition,[8]; [17],98% (active)
same,growth inhibition,[8]; at 50.0 µM,99.2% (active)
same,growth inhibition,[9]; [16],-31%
same,growth inhibition,[9]; [17],85% (active)
same,growth inhibition,[9]; at 50.0 µM,45.5%
same,growth inhibition,[10]; at 1.2 µM,9%
same,growth inhibition,[10]; at 3.7 µM,30%
same,growth inhibition,[10]; [16],57%
same,growth inhibition,[10]; at 11.0 µM,72% (active)
same,growth inhibition,[10]; at 33.0 µM,95% (active)
same,growth inhibition,[10]; [17],98% (active)
same,growth inhibition,[10]; at 50.0 µM,98.4% (active)
same,growth inhibition,[10]; at 100.0 µM,99% (active)
same,growth inhibition,[11]; at 1.2 µM,16%
same,growth inhibition,[11]; at 3.7 µM,36%
same,growth inhibition,[11]; at 11.0 µM,78% (active)
same,growth inhibition,[11]; at 33.0 µM,97% (active)
same,growth inhibition,[11]; at 100.0 µM,99% (active)
same,growth inhibition,[12]; at 1.2 µM,28%
same,growth inhibition,[12]; at 3.7 µM,55%
same,growth inhibition,[12]; at 11.0 µM,92% (active)
same,growth inhibition,[12]; at 33.0 µM,98% (active)
same,growth inhibition,[12]; at 100.0 µM,99% (active)
same,growth inhibition,[13]; at 1.2 µM,18%
same,growth inhibition,[13]; at 3.7 µM,36%
same,growth inhibition,[13]; at 11.0 µM,75% (active)
same,growth inhibition,[13]; at 33.0 µM,93% (active)
same,growth inhibition,[13]; at 100.0 µM,98% (active)
same,growth inhibition,[14]; [16],72% (active)
same,growth inhibition,[14]; [17],98% (active)
same,growth inhibition,[14]; at 50.0 µM,99.2% (active)
same,growth inhibition,[15]; at 1.2 µM,29%
same,growth inhibition,[15]; at 3.7 µM,76% (active)
same,growth inhibition,[15]; at 11.0 µM,91% (active)
same,growth inhibition,[15]; at 33.0 µM,96% (active)
same,growth inhibition,[15]; at 100.0 µM,97% (active)
